# Hits are enriched below; roughly 9.7% of the tested compounds scored in any of these assays.
# BAP1 inh – blocks human BAP1 ubiquitin-AMC hydrolysis; Q92560; recombinant BAP1, Ub-AMC hydrolysis fluorescence kinetic; hits give low values; calls only at 20 µM; 72,000 tested, 0.48% active; AID 436;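 active means activity remaining at or below 50% of control, provided the compound also passes the data quality filters; inactive means the rest, including low values that fail the filters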;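 further: 100% = DMSO wells rate and 0% = substrate alone blank rate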
# M1 agonist – activates the M1 muscarinic receptor. 64,000 tested, 3% active. AID 626. CHO-M1 cells, Fluo-4 calcium fluorescence, agonist mode; hits give high values. B-score at 10 µM;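 active means fluorescence rise, raw or as B-score row- and column-corrected plate score, outside the 99.7% band of its plate's samples, either direction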
# Autofluor 339 – intrinsic fluorescence of library compounds, ex339/em460 – biochemical, MLSMR library, data from DPM-DC assay, artefact control, profiling panel. compound autofluorescence, ex339/em460 nm, NADH buffer; hits give high values; 1 = no-compound wells, NADH background. fluorescence fold increase at 10 µM. 65,000 tested, 5.5% active;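 active means at 10 µM, mean starting fluorescence two-fold or more over control wells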;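 further: signal is the first read of a kinetic run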
# M1 antagonist – blocks the rat M1 muscarinic receptor response to acetylcholine | B-score at 10 µM | CHO-M1 cells, Fluo-4 calcium, ACh EC80 antagonist mode; hits give low values | P08482 | 64,000 tested, 3.4% active;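 active means calcium fluorescence response, raw or row-and-column corrected B-score, differing from the plate sample mean either way at a set confidence level, mostly lower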
# Target sequence (P08482 whole entry, looked up): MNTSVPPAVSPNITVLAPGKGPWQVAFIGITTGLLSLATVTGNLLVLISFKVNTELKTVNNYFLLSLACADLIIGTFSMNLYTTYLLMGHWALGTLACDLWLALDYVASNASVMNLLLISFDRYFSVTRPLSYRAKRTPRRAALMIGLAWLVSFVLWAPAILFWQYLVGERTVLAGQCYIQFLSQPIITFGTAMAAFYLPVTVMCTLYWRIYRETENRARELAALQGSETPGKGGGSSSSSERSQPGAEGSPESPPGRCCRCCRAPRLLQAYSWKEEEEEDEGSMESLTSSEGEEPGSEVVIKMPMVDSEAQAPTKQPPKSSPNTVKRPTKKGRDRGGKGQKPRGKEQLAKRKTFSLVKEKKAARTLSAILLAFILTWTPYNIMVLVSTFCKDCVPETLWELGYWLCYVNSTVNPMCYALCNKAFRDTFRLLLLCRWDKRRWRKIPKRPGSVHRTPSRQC
# WNV protease inh – inhibitors of West Nile virus NS2B-NS3 protease. P06935. WNV NS2B-NS3 protease, fluorogenic substrate Ex360/Em465; hits give low values. z-score (concentration not given with the values). 65,000 tested, 0.18% active. AID 577; in the data active means z-score below about -3
# Abs 340nm – compounds absorbing at 340 nm | compound absorbance at 340 nm, fold over control | fold change at 10 µM | AID 708 | 65,000 tested, under 10 active;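 active means at 10 µM dose, initial 340 nm absorbance at least 2 fold that of control wells; inactive means change under 2 fold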;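 further: initial absorbance extrapolated from kinetic A340 decline of NADH oxidation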
# An asterisk follows results filed as active; i = inactive; . = no result shown; + = active, no number.
SMILES,BAP1 inh,M1 agonist,Autofluor 339,M1 antagonist,WNV protease inh,Abs 340nm
CCCCNc1cc(NC(C)=O)cc2cc(OC)c(OC)cc12,i,-1.22,2.13*,0.122,-0.86,1.07
CCOC(=O)c1cnn2c(C(F)(F)F)cc(-c3ccccc3)nc12,i,.,2.2*,.,0.88,1.07
COc1cc(/C=N/n2nnnc2N)ccc1O,i,-0.12,1.3,-0.744,0.00406,1.14
CCSc1nc2cc(C(=O)OC)ccc2c(=O)n1CC,i,0.43,1.31,0.0277,-0.49,1.04
COc1cccc(CNc2nc3nc(C)c(Cl)c(C)n3n2)c1,i,-0.0177,2.32*,-0.253,0.01,1.04
Cc1ccc(S(=O)(=O)Nc2nc3ccccc3nc2NCc2ccco2)cc1C,.,0.0845,2.13*,-0.73,-1.41,1.08
CC1(C)CC(=O)c2cc(OCC(=O)N3CCN(c4ccccc4F)CC3)ccc2O1,i,-0.00364,2.58*,-0.0519,-0.01,0.99
Cc1nc2oc3c(NCc4ccccc4)ncnc3c2c2c1COC(C)(C)C2,i,-0.209,2.51*,2.07,-0.66,1.03
N#Cc1nc(-c2ccco2)oc1N1CCN(c2cccc(Cl)c2)CC1,.,0.206,1.2,0.187,0.28,1.02
Cc1ccc2c(c1)C1C=CCC1C(C(=O)O)N2 (stereo not given),i,-0.555,1.1,-0.012,-2.66,1.04
CCOc1ccc2cc(C(N)=O)c(=Nc3ccc(C(F)(F)F)cc3)oc2c1,i,.,.,.,.,.
CCN(CC)CCNc1ncnc2c1[nH]c1ccc(OC)cc12,i,0.963,2.36*,0.154,-1.84,1.05
COCCn1c(C)nc2oc3ccc(Br)cc3c(=O)c2c1=O,i,0.373,1.15,1.86*,0.23,1.02
O=C(COC(=O)c1cccc(NC(=O)c2ccco2)c1)c1ccc(Br)cc1,i,-0.404,1.13,0.0289,-0.55,1.04
CC1=CC(C#N)(C#N)C(C#N)(C#N)C(c2ccccc2)N1 (stereo not given),.,25.4*,3.1*,-0.279,-0.09,1.02
O=c1c2ccc([N+](=O)[O-])c3cccc(c32)c2nc3ccccc3n12,i,.,.,.,.,.
CC=CCOC(=O)C1=C(C)NC(=O)NC1c1ccc(O)c(OC)c1 (stereo not given),i,.,.,.,.,.
COc1ccc(OCC(=O)Nc2ccc(F)cc2)cc1,i,.,.,.,.,.
COc1cc2c(cc1OC)-c1cc(NC3CCCCCCC3)nc(=O)n1CC2,.,0.0563,2.37*,0.0105,0.43,1.13
C=CCn1c(-c2ccc(N)cc2)nc2ccccc21,i,1.05,2.12*,-1.56,-1.29,1.03
CS(=O)(=O)N1CCN(Cc2ccccc2C(F)(F)F)CC1,i,0.0656,1.08,1.53,-0.62,1.02
O=C1CCNc2cc3ccccc3cc21,i,-1.58,2.02*,0.0317,0.41,1.01
CC1CN(S(=O)(=O)c2ccc(C(=O)Nc3nnc(-c4ccc5c(c4)CCCC5)o3)cc2)CC(C)O1 (stereo not given),i,0.18,2.14*,-0.379,2.19,1.11
NC(=O)c1nc(C2CCCCC2)nc2c1[nH]c(=O)n2-c1ccc(F)cc1,i,-0.673,2.12*,0.904,0.93,1.04
Cc1cccc(N2CCN(C(=O)C3CCCCC3)CC2)c1C,i,0.556,1.12,-0.0132,1.04,1.02
SMILES,BAP1 inh,M1 agonist,Autofluor 339,M1 antagonist,WNV protease inh,Abs 340nm
O=c1c2c3c(sc2nc2sc(C4CC4)nn12)CCCC3,i,0.636,1.01,0.0734,0.04,1.03
COC(=O)c1[nH]c2ccc(C)cc2c1NC(=O)CN1CCCCC1C (stereo not given),i,.,2.29*,.,0.73,1.05
Cc1ccccc1-n1nc2c(c1NC(=O)c1ccc(Cl)cc1)CSC2,i,.,.,.,.,.
CCCn1c(C(O)c2ccc(C(C)C)cc2)nc2ccccc21 (stereo not given),i,.,.,.,.,.
Cc1cccc2cc(CN(CCN3CCOCC3)C(=O)NCc3ccccc3)c(=O)[nH]c12,i,0.717,1.33,-1.36,-1.31,1.01
C=CCn1c(CNC(=O)c2ccccc2C)nnc1SCC(=O)NC1CCCC1,i,-0.0437,1.08,0.0744,-0.43,1.01
CCCOc1ccc(-c2nc(C#N)c(N3CCN(C)CC3)o2)cc1,i,-0.393,3.87*,-1.67,1.56,1.1
CC1(C)Cc2c(C#N)c(NCCc3ccccc3)nc(-c3ccco3)c2CO1,.,-0.963,2.33*,0.0849,-0.33,1.09
O=C(Nc1nnc(-c2ccco2)s1)C1CC1,i,-0.00656,1.43,-0.691,0.02,1.06
Cc1ccc(C(=O)C2=C(O)C(=O)N(c3ncccn3)C2c2cccc(Cl)c2)o1 (stereo not given),i,0.146,1.07,0.189,-0.31,1.05
Cn1c(=O)c2c(nc(NCc3ccc4c(c3)OCO4)n2Cc2ccccc2)n(C)c1=O,i,-1.54,1.09,0.853,-1.45,1.04
CCCCCCNc1cc2n(c(=O)n1)CCc1cc(OC)c(OC)cc1-2,.,2.16,3.36*,-0.82,1.24,1.13
CCOc1ccccc1NC(=O)c1ccccc1NS(C)(=O)=O,.,0.0114,1.12,0.387,0.75,1.03
COc1ccccc1-n1cnnc1SC1CCOC1=O (stereo not given),i,0.548,1.05,2.84*,-0.61,1.03
Oc1ccc(N=Cc2c(O)ccc3ccccc23)cc1-c1nc2ccccc2s1,i,.,.,.,.,.
O=[N+]([O-])c1cccc(S(=O)(=O)N2CCN(c3ccc(Cl)cc3[N+](=O)[O-])CC2)c1,i,.,.,.,.,.
CN1C(=O)C(=O)/C(=C(/O)c2ccc(Cl)cc2)C1c1cccc([N+](=O)[O-])c1 (stereo not given),i,.,.,.,.,.
COCCn1c(N)c(C(=O)NCc2cccs2)c2nc3ccccc3nc21,.,-0.0839,3.68*,0.568,2.27,1.05
Cc1ccc(NC(=O)COc2ccc([N+](=O)[O-])cc2)c(Br)c1,i,.,.,.,.,.
CC1=C(C(=O)OCCOc2ccccc2)C2(O)C(=O)c3ccccc3C2(O)N1 (stereo not given),i,.,.,.,.,.
CCOc1ccccc1-c1nc(C(N)=O)c2[nH]c(=O)n(-c3cccc(C)c3)c2n1,i,0.179,2.53*,0.534,-0.13,1.05
c1ccc(-c2cn3c(n2)SCC3)cc1,i,.,.,.,.,.
COCCn1c(=S)[nH]c2cc(C(=O)NCC3CCCO3)ccc2c1=O (stereo not given),i,0.503,1.08,0.147,0.61,1.03
CCOc1ccc(C2C(C#N)=C(N)SC(N)=C2C#N)cc1OC,i,64*,1.08,1.03,-1.07,1.09
CC1(C)OC(=O)C(=CNC(CCC(N)=O)C(=O)O)C(=O)O1 (stereo not given),i,-0.131,1.08,1.26*,1.76,1
Nc1c(C(=O)NCCN2CCOCC2)c2nc3ccccc3nc2n1-c1ccccc1,.,0.661,3.91*,0.0562,2.65,1.01
